Test results: PubChem BioAssay (EPA / NIEHS)
Where “and” joins values, the source holds several entries; their conditions need not be identical. Identical values can stand only once. Results filed as inconclusive are left out. Some structures have more than one record in an assay (separate samples or runs), and their calls can disagree. Calls of active or inactive are those of the source. How the source made its calls: active means hit-call score of the fitted dose curve at least 0.9, where 1 is the maximum; inconclusive means response in the unintended direction; inactive means score below 0.9.

Tests used:
[1] = test system: Thyroperoxidase (TPO), gene 54314; test: CCTE_Simmons_AUR_rTPO: CCTE's Amplex UltraRed Assay for Thyroperoxidase (TPO) Inhibition, Simmons Lab (AID 2283662);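 on AC50: potency for loss of signal meaning inhibition of peroxidase activity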
Outline: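 Cell-free peroxidase activity assay using rat thyroid gland microsomes with excess H2O2 (300 uM) and 25 uM Amplex UltraRed. Compounds tested from 5 nM to 87.5 uM; fluorescence measured after 30 min at 37C, analysed relative to DMSO baseline.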

[2] = CCTE_Simmons_CellTiterGLO_HEK293T: Viability Assessment in CCTE's Assays for Thyroperoxidase (TPO) Inhibition, Simmons Lab (AID 2283665);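 on AC50: cells exposed to compound for 24 h before readout; actives reduce ATP signal below DMSO vehicle meaning cytotoxicity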
Outline: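 Cells were seeded overnight, then exposed to an eight-point series up to 87.5 uM final for 24 hours. CellTiter-Glo reagent was added and luminescence read after 20 min, giving ATP-based viability versus DMSO.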

[3] = Tanguay_ZF_120hpf_MORT_legacy: (Legacy) Oregon State University Tanguay Lab 120 Hour Post-fertilization zebrafish Assay for Mortality (AID 2283633)
Outline: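 Single dechorionated Tropical 5D embryos were held with test chemical (0.64% DMSO final) from 6 to 120 hpf at 28C under foil. Deaths at 24 or 120 hpf were recorded as binary calls, analysed for increase over DMSO controls.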

[4] = Tanguay_ZF_120hpf_YSE_legacy: (Legacy) Oregon State University Tanguay Lab 120 Hour Post-fertilization zebrafish Assay for Yolk Sac Edema (AID 2283634)
Outline: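 Single dechorionated embryos were held in sealed plates at 28C with test chemical (0.64% DMSO final) from 6 hpf until 120 hpf. Edema of the yolk sac was then recorded as a binary endpoint; non-mortality endpoints were skipped for dead embryos.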

[5] = Tanguay_ZF_120hpf_AXIS_legacy: (Legacy) Oregon State University Tanguay Lab 120 Hour Post-fertilization zebrafish Assay for Body Axis Malformation (AID 2283635)
Outline: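 Each dechorionated embryo was exposed alone from 6 hpf, with DMSO at 0.64% (vol/vol) and trimethyltin chloride 5 uM as positive control. Axis malformation was recorded at 120 hpf unless the embryo had died.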

[6] = Tanguay_ZF_120hpf_EYE_legacy: (Legacy) Oregon State University Tanguay Lab 120 Hour Post-fertilization zebrafish Assay for Eye Malformation (AID 2283636);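 further: binary presence or absence of eye malformation scored by brightfield in 120 hpf larvae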
Outline: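 Binary brightfield scoring of eye defects at 120 hpf after static exposure from 6 hpf of single pronase-dechorionated wild-type embryos (28C, 0.64% DMSO). Non-mortality endpoints omitted where embryos died; fit vs DMSO.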

[7] = Tanguay_ZF_120hpf_JAW_legacy: (Legacy) Oregon State University Tanguay Lab 120 Hour Post-fertilization zebrafish Assay for Jaw Malformation (AID 2283638)
Outline: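 Wild-type 5D embryos, chorion removed at 4 hpf, dosed singly from 6 hpf; 28C static, sealed, foil-covered, to 120 hpf. Endpoint: jaw defect yes/no (brightfield); mortality excludes scoring.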

[8] = Tanguay_ZF_120hpf_BRAI_legacy: (Legacy) Oregon State University Tanguay Lab 120 Hour Post-fertilization zebrafish Assay for Brain Malformation (AID 2283641)
Outline: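 Static exposure of staged wild-type embryos until 120 hpf, kept at 28C with light excluded and final DMSO of 0.64% (vol/vol). Presence or absence of brain malformation was noted under brightfield; mortality precluded scoring.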

[9] = Tanguay_ZF_120hpf_SOMI_legacy: (Legacy) Oregon State University Tanguay Lab 120 Hour Post-fertilization zebrafish Assay for Somite Malformation (AID 2283647)
Outline: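 Somitogenesis defects are recorded as binary calls in whole larvae at 120 hpf after continuous static chemical exposure starting at 6 hpf in dechorionated 5D embryos. DMSO serves as negative control and baseline.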

[10] = Tanguay_ZF_120hpf_PFIN_legacy: (Legacy) Oregon State University Tanguay Lab 120 Hour Post-fertilization zebrafish Assay for Pectoral Fin Malformation (AID 2283648);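 further: each larva judged yes or no for fin defect by brightfield with dead larvae skipped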
Outline: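 Pectoral fin malformation was recorded as a binary endpoint at 120 hpf in wild-type Tropical 5D larvae, which had been dechorionated and exposed statically from 6 hpf at 28C in 0.64% DMSO. Dead embryos were excluded.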

[11] = Tanguay_ZF_120hpf_CFIN_legacy: (Legacy) Oregon State University Tanguay Lab 120 Hour Post-fertilization zebrafish Assay for Caudal Fin Malformation (AID 2283649)
Outline: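 Single dechorionated 5D wild-type embryos are dosed at 6 hpf (final DMSO 0.64%) and held statically at 28C. Caudal fin malformation is recorded as present or absent at 120 hpf under brightfield, excluding dead embryos.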

[12] = Tanguay_ZF_120hpf_PIG_legacy: (Legacy) Oregon State University Tanguay Lab 120 Hour Post-fertilization zebrafish Assay for Pigmentation Malformation (AID 2283650)
Outline: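 Pigment malformation recorded as a binary call at 120 hpf in zebrafish (Tropical 5D) exposed singly from 6 hpf after pronase dechorionation. Static, sealed, 28C exposure, 0.64% DMSO; mortality excludes scoring; positive-direction fit against DMSO.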

[13] = Tanguay_ZF_120hpf_CIRC_legacy: (Legacy) Oregon State University Tanguay Lab 120 Hour Post-fertilization zebrafish Assay for Circulatory Malformation (AID 2283651)
Outline: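 Embryos are dechorionated at 4 hpf, plated one per well at 6 hpf, then held under static exposure at 28C until 120 hpf. Malformations are recorded as binary calls; mortality excludes other endpoints.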

[14] = Tanguay_ZF_120hpf_SWIM_legacy: (Legacy) Oregon State University Tanguay Lab 120 Hour Post-fertilization zebrafish Assay for Swim Bladder Malformation (AID 2283654);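 further: swim bladder malformation in each larva scored yes or no under brightfield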
Outline: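 Scoring is binary for swim bladder defects at 120 hpf, by brightfield inspection of zebrafish larvae. Embryos were exposed singly from 6 hpf after pronase dechorionation, at 28C with 0.64% DMSO; mortality excluded scoring.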

[15] = Tanguay_ZF_120hpf_TRUN_legacy: (Legacy) Oregon State University Tanguay Lab 120 Hour Post-fertilization zebrafish Assay for Truncated Body (AID 2283655)
Outline: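 Single dechorionated zebrafish embryos received test chemical from 6 hpf in 0.64% DMSO, kept at 28C. At 120 hpf, brightfield inspection noted any truncated body.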

[16] = target: Cellular tumor antigen p53 (Homo sapiens) (UniProt P04637); test: TOX21_p53_BLA_p4_ratio: Tox21 HCT-116 p53 Agonism Beta-lactamase Assay, Ratio, Phase 4 (AID 2283601)
Outline: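 Signal is the blue/green (460nm/530nm) ratio of cleaved versus uncleaved CCF4-AM substrate, read after 2 h substrate loading. Cells were HCT116 carrying the p53-responsive beta-lactamase reporter, dosed 16 h at 37C, 5% CO2; CellTiter-Glo measured in parallel.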

Measured: AC50

Cellular tumor antigen p53 (Homo sapiens), sequence (P04637 whole entry, looked up): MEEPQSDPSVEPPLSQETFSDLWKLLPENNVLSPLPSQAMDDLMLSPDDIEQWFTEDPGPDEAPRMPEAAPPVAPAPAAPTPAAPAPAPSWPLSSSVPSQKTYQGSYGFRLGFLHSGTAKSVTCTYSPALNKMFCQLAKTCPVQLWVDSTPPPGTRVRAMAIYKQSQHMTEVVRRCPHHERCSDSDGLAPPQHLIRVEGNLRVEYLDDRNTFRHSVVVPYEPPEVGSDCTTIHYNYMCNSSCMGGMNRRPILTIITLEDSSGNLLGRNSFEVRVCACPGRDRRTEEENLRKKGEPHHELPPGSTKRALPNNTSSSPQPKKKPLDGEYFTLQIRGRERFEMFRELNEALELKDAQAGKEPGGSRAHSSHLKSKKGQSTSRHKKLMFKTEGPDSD

CCc1cccc(CC)c1N(COC)C(=O)CS(=O)(=O)O
inactive: [1] | [2]

CCCCCCCCCCCCOS(=O)(=O)O
not listed: [1] | [2] | [16]
inactive: all other assays above

CC(=O)Nc1ccc(O)cc1
not listed: [1] | [2] | [16]
inactive: all other assays above

O=C1NS(=O)(=O)c2ccccc21
not listed: [1] | [2] | [8] | [16]
inactive: all other assays above

CS(=O)(=O)c1ccc([C@@H](CC2CCCC2)C(=O)Nc2cnccn2)cc1Cl
not listed: [1] | [2] | [8] | [9] | [14] | [16]
inactive: all other assays above

CCC(C)c1ccccc1O (stereo unspecified)
not listed: [1] | [2] | [13] | [16]
inactive: all other assays above

CCCCC(CC)C(=O)O (stereo unspecified)
inactive: [3] | [4] | [5] | [7] | [8] | [10] | [12]

CCCCCCCCCCCCOC(=O)c1cc(O)c(O)c(O)c1
active: [16] 53 µM and 36.9 µM | [1] 1.05 µM | [2] 5.48 µM

CC(=O)CC(C)C
inactive: [16]

CCCCCCCCCCCC(=O)NCCCN(C)C
active: [16] 59.8 µM

CCCCCCCCC1CCC(=O)O1 (stereo unspecified)
inactive: [16]

Cc1cc(Cc2cc(C)cc(C(C)(C)C)c2O)c(O)c(C(C)(C)C)c1
active: [16] 24.2 µM and 48.1 µM | [1] 1.04 µM | [2] 6.57 µM

C[C@]12CC[C@@H]3c4ccc(O)cc4CC[C@H]3[C@@H]1C[C@@H](O)[C@@H]2O
inactive: [16] | [2]
active: [1] 11.9 µM

OCC1CCC(CO)CC1 (stereo unspecified)
inactive: [16]

CCCCc1oc2ccccc2c1C(=O)c1cc(I)c(OCCN(CC)CC)c(I)c1
active: [16] 64.9 µM
inactive: [16] | [3] | [4] | [5] | [6] | [7] | [9] | [10] | [11] | [12] | [15]

CCCCCCCCCCCCCCC
not listed: [1] | [2] | [12] | [16]
inactive: all other assays above

O=C(c1ccccc1)c1ccccc1
not listed: [1] | [2] | [8]
inactive: all other assays above

Cc1cc(C(=C2C=CC(=Nc3ccc(S(=O)(=O)O)cc3)C=C2)c2ccc(Nc3ccc(S(=O)(=O)O)cc3)cc2)cc(S(=O)(=O)O)c1N
inactive: [2]
active: [1] 29.4 µM
